Consider 106 compounds from ChEMBL document CHEMBL4513216, “Probing the Open Global Health Chemical Diversity Library for Multistage-Active Starting Points for Next-Generation Antimalarials” (ACS Infect Dis, 2020).

The structures appear in SMILES notation. The whole screen tested about 68,000 compounds, of which about 2,700 (4%) showed an effect of 50% or more. The sample holds strong results, similar compounds and a random draw of the others, so the mix is not that of the screen.

The assay has as its system Plasmodium berghei. The experiment in a line: Screen against P. berghei liver stage (PbLuc), transformed with Luciferase, at 2uM. In kind it is functional, HepG2. The following applies: tested at 2 uM.
For `Cc1cc(C[C@@H]2COC[C@@H]2NC(=O)CN2CCCC2)on1`, the INHIBITION was -56.02%.
For `CC1CN(C)c2ccccc2CN1C(=O)c1cc(C#N)cn1C` (stereo unspecified) the value was 3.49%; for `CCc1ccc2c(C3CN(S(C)(=O)=O)C3)ncn2c1`, 28.81%; for `CCS(=O)(=O)N1CCC2(CC1)CN(CC1CCOC1)c1ccccc12` (stereo unspecified), 17.89%.
For `CN1CCN(S(=O)(=O)C2CC2)Cc2cccnc21` the value was -5.9%; for `O=C(O)C1CCCN(C(=O)CCn2ccc3c(Cl)cccc32)C1` (stereo unspecified), -23.9%.
For `Cc1ccc(NC(=O)C2CSCN2C(=O)c2cnccn2)cc1C` (stereo unspecified) the value was 54.2%; for `Cc1ccc(C(=O)N2C[C@@H]3CCCO[C@@H]3[C@H](N3CCOCC3)C2)cn1`, -35.23%; for `CC(NC(=O)N1CCc2sccc2C1)c1nncn1C` (stereo unspecified), 64.21%.
For `CN(Cc1ccco1)C(=O)NCc1ccnc(SC(C)(C)C)c1`, the INHIBITION turned out to be 53.29%.
For `CC(C)NC(=O)c1nc(Cn2c(C(F)F)nc3ccccc32)no1` the value was 51.42%; for `Cc1ncoc1C(=O)N1CC[C@@]2(C[C@H](NS(C)(=O)=O)CCO2)C1`, -43.98%; for `O=C(Cn1cc(C(=O)O)ccc1=O)NCc1ccc(F)cc1Cl`, 9.27%.
For `CCOC(=O)c1c(NC(=O)CN2CCN(C(C)=O)CC2)sc2c1CCC2` the value was 25.47%.
For the compound `CC(C)CCN1CCNC(=O)C1CC(=O)NCCc1cc(O)ncn1` (stereo unspecified), the INHIBITION worked out at 17.99%.
With `Cn1ccnc1-c1cnn(CC(=O)Nc2ccnn2C)c1`, the INHIBITION was 35.13%.
For `COc1ccc(N2CCN(C(=O)NC(C)c3nncn3C)CC2)cc1` (stereo unspecified) the value was -11.34%; for `CCNC(=O)[C@@H]1C[C@@H](NC(=O)c2ccc(C#N)cc2)CN1CCCSC`, 22.89%; for `Cc1nc(CN(Cc2cccnc2)Cc2ccsc2)c[nH]1`, 2.76%.
On to `CN1CCN(c2ncc3c(c2C(=O)O)CCN(C2CCOC2)C3)CC1` (stereo unspecified), for which the INHIBITION was 21.28%.
Under `COC(=O)c1ccc(Cl)c(NS(=O)(=O)c2cn(C)cn2)c1` stands -9.88%.
Under `CC(C)NC(=O)CN1CCC(c2cccc(F)c2)C1` (stereo unspecified) stands 28.33%.
For `O=C(NCCOc1ccc(Cl)cn1)Nc1cccnc1` the value was -1.56%.
As to `Cc1nc(Nc2nccs2)cc(C2CCCN2)n1` (stereo unspecified), the INHIBITION was -26.8%.
Take `COCCNC(=O)[C@H]1CC[C@@H]2[C@@H](CCN2c2ncc(F)cn2)O1`: the INHIBITION is 31.65%.
On to `Cn1nc(C(=O)N2CCOCC2)cc1C(=O)Nc1c(Cl)cccc1Cl`, for which the INHIBITION is given as 13.45%.
Under `CCOCCC(=O)N1CCc2cccc(S(=O)(=O)N3CCOCC3)c2C1` stands 23.82%; under `Cc1n[nH]c(C)c1CCN(C)C(=O)C(c1cccnc1)N1CCOCC1` (stereo unspecified), 51.31%; under `Nc1nccc(C2CCN(CCO)C2)n1` (stereo unspecified), 19.86%.
For `O=C(c1cc[nH]n1)N1CCc2ncnc(N3CCSCC3)c2CC1` the value was 24.55%; for `Cc1nn(C)c(Cl)c1C(=O)NCC1(C(N)=O)CCOCC1`, 32.02%; for `CS(=O)(=O)N1CCOCC2(CCN(Cc3ccc[nH]3)CC2)C1`, -14.21%.
For `c1ccc(CN2CCC(Cc3noc(C4CC4)n3)CC2)cc1` the value was 17.33%.
As for `CNC(=O)COC1COC2(CCN(c3ccc(C#N)cc3)CC2)C1` (stereo unspecified), the INHIBITION is on record as 14.97%.
On to `Cc1nn(C)c(C)c1C1CCCN1Cc1nc(C2CC2)no1` (stereo unspecified), for which the INHIBITION is listed as -38.96%.
Under `CS(=O)(=O)c1cccc(OCC(=O)N2CCCC2c2ccc[nH]2)c1` (stereo unspecified) stands 9.27%; under `CCc1nnc2n1CCN(CC(=O)Nc1cc(C)nn1C)C2`, 12.81%.
Under `CC(C)NC(=O)CN(C1CC1)C(C)C1CC1` (stereo unspecified) stands -26.26%.
Under `Cn1ccc(CN2CCC(CC(=O)N3CCCC3)CC2)cc1=O` stands 14.5%; under `CCN(C)S(=O)(=O)N1CCC(C(O)c2ccc(F)cc2)CC1` (stereo unspecified), 52.98%.
In the case of `COCCN1CCC2(CC1)CC(N1CCOCC1)c1cc(C)ccc12` (stereo unspecified), the INHIBITION is reported as -6.8%.
For `O=C(CSc1ccc(F)cc1)NS(=O)(=O)c1ccc2c(c1)OCCO2` the value was 13.91%; for `Cc1cc(NCCc2nnc(N)s2)nc(-c2ccccc2)n1`, 7.02%.
For `Cc1ccc(C(=O)N2CCC3(CCC(C(=O)NCC4CC4)O3)CC2)o1` (stereo unspecified) the value was 38.09%; for `CC(=O)NCC1CCC2(CCN(c3ncc(C)cn3)CC2)O1` (stereo unspecified), 58.03%.
Consider `CNC(=O)C1CCN(C(=O)CCn2cccn2)CC1`, for which the INHIBITION came to -84.03%.
Take `Cc1cccn2cc(CC(=O)N3CCCC(n4cncn4)C3)nc12` (stereo unspecified): the INHIBITION is recorded as -45.23%.
Under `Cn1cc(N2CCN(c3ccc(C#N)cc3Br)CC2=O)cn1` stands 42.2%; under `Cc1cnccc1CN1Cc2ccccc2OC2(CCC(CO)CC2)C1` (stereo unspecified), 19.76%; under `CCc1ncncc1C(=O)N1CCCN(Cc2ccccc2C)CC1`, -23.42%.
Turning to `Cc1nccc(NCc2cncc3c2CCN(CC2CCOC2)C3)n1` (stereo unspecified), the INHIBITION is listed as 22.23%.
For `Cc1cc(CS(=O)(=O)c2ccccc2)no1` the value was 58.69%.
`CC(C)OCCSc1nnnn1C1CCOCC1`: the INHIBITION is recorded as 17.37%.
On to `O=C(O)c1ccccc1C1CCN(C2CCN(c3ccccc3)CC2)C1` (stereo unspecified), for which the INHIBITION was 38.67%.
Turning to `CCc1nc2n(n1)CC(Nc1ccnc(-c3ccccc3)n1)CC2` (stereo unspecified), the INHIBITION was -1.33%.
For the compound `CS(=O)(=O)NCC1CCCN(C(=O)Nc2ccccc2F)C1` (stereo unspecified), the INHIBITION is given as -5.61%.
For `CCC[C@H]1CN(S(=O)(=O)c2c(C)noc2C)C[C@@H]1N` the value was 51.31%; for `COc1cc(NC(=O)c2cc(C)sc2C)c(C(=O)N(C)C)cc1OC`, 58.24%.
Under `CCN(C(C)c1cccc(O)c1)S(=O)(=O)c1cccnc1` (stereo unspecified) stands 52.83%.
Under `CN(Cc1cccnc1)C1CC2(CCN(Cc3ccccn3)CC2)C1` stands 27.9%; under `O=C(C1CCCC1)N1CCC2(CC1)OCCO2`, -29.58%.
For the compound `CC(=O)c1ccc(-c2cnn(CC(=O)Nc3ccnn3C)c2)nc1`, the INHIBITION is 59.56%.
Under `CC(C)(C(=O)N1CCC(CS(N)(=O)=O)CC1)c1ccccc1F` stands 30.06%.
Under `CCN(C(=O)CCn1cccn1)C1CC1` stands 72.05%; under `CN(C)c1cc(CNC(=O)c2ccccc2Cl)ccn1`, 17.19%; under `Cc1noc(CN(C)CC(c2cccs2)N2CCOCC2)n1` (stereo unspecified), 28.88%.
Under `COc1c[nH]c(C(=O)N2CCN(c3cccc(Cl)c3)CC2)cc1=O` stands 22.88%.
As to `Cc1c(Cl)cccc1N1CC(c2nnc(N)s2)CC1=O` (stereo unspecified), the INHIBITION is given as 8.41%.
In the case of `CCOC(=O)CSc1ccc(-c2nc(CC)no2)cn1`, the INHIBITION was 46.51%.
With `CC(Cc1cccs1)NC(=O)CCn1cccn1` (stereo unspecified), the INHIBITION was determined as 0.66%.
As for `Cc1ccc(NC(=O)C2CSCN2C(=O)c2cnccn2)c(C)c1` (stereo unspecified), the INHIBITION amounted to 51.21%.
As to `CCc1ncncc1C(=O)N1CCN(Cc2ccsc2)CC1`, the INHIBITION stood at -45.83%.
For `Fc1ccc(OCCNC2CCN(Cc3ccncc3)CC2)c(F)c1` the value was 4.19%; for `CC(=O)N(Cc1noc(C)n1)C1CCN(Cc2ccccn2)C1` (stereo unspecified), 6.31%.
Under `COCC(=O)N1CC[C@H]2C[C@H](c3nc(C)no3)O[C@@H]2C1` stands -1.81%.
For `CCc1nc(-c2ccc(C(=O)N3CCC4(CC3)OCCO4)cc2)no1` the value was 59.75%; for `CS(=O)(=O)NC1CCCN(Cc2ccc(OCc3ccccn3)cc2)C1` (stereo unspecified), 10.63%.
Take `Cc1ncc(CN(Cc2ccccn2)Cc2ccccc2Cl)n1C`: the INHIBITION is reported as -6.19%.
For `CSCC(=O)N1CCCC(CCC(=O)N(C)CCc2ccccn2)C1` (stereo unspecified) the value was 28.62%; for `CC1CCN(C(=O)[C@H]2C[C@@H]3CCN(CC4CCOCC4)C[C@@H]3O2)CC1`, -21.33%.
Turning to `CCC[C@H]1CN(C(=O)Cn2ccccc2=O)C[C@@H]1NS(C)(=O)=O`, the INHIBITION was found to be 5.21%.
Under `COC(=O)C(NC(=O)Nc1ccc(C(C)=O)cc1)C(C)C` (stereo unspecified) stands -7.05%; under `O=C1CN(C(=O)c2cc3ccc(Br)cc3[nH]2)CCN1`, 57%.
For `c1ccc(CCN2CCN(c3ccc4nncn4n3)CC2)nc1` the value was -59.79%; for `CCn1cc(CN2CCCN(C(=O)C3(C)CCOCC3)CC2)cn1`, -1.55%.
Under `c1ncc(Nc2nccc(C3CCCCN3CC3CCCCC3)n2)cn1` (stereo unspecified) stands -8.23%; under `O=C(Cc1csc(-c2ccoc2)n1)NCCC(=O)N1CCCCC1`, 45.56%; under `COc1ccc(C(=O)N2CCOc3ccncc32)cc1`, -21.39%.
Take `Cn1cc(CN2CCCC(CCc3ccccc3C(F)(F)F)C2)cn1` (stereo unspecified): the INHIBITION is 24.55%.
For `CCc1ccc(CN2CCN(c3cccc(OC)c3)C(=O)C2)nc1` the value was -18.92%; for `Cc1cnn(C2CN(CC(O)COc3ccc(C#N)cc3)C2)c1` (stereo unspecified), -2.84%.
For `CC(C)OCCN1CCN(C(=O)c2cccc(CC#N)c2)CC1` the value was 5.72%; for `O=C(CN1CCC(c2cccc(F)c2)C1)NCc1ccco1` (stereo unspecified), 51.21%.
Under `COCc1nc(C(=O)NS(=O)(=O)c2c(C)c(C)cc(C)c2C)cs1` stands 18.85%; under `O=C(C1CCC1)N1CCCC(c2ccnc(Nc3cnccn3)n2)C1` (stereo unspecified), 57.82%; under `CS(=O)(=O)CCN1CCCC1c1noc(C2CC2)n1` (stereo unspecified), 21.83%.
Consider `CCc1nc(N)nc(N2CCCC3(CCN(C)CC3)CC2)c1C`, for which the INHIBITION was -17.39%.
Take `c1cncc(-c2ccnn2CN2CCOCC2)c1`: the INHIBITION is -31.15%.
For `COc1cc(N2CCC3(CC2)CCN(c2cccnc2)C3=O)ncn1` the value was 2.72%.
Under `O=C(c1ccco1)N1CC[C@@H]2O[C@H](COCCN3CCCC3)CC[C@@H]21` stands 15.88%; under `CCN(CC)S(=O)(=O)N1C[C@H]2CC[C@@H](C1)N(Cc1cscn1)C2=O`, 31.51%; under `Cn1cc(CN2CCCC(CCc3ccc(F)cc3F)C2)cn1` (stereo unspecified), 69.71%.
For `Cn1ccc(C(=O)N2CCC3(CCN3c3ncccn3)C2)n1` (stereo unspecified) the value was 53.38%.
On to `CN(C)c1nccc(C2CN(c3cnccn3)CCO2)n1` (stereo unspecified), for which the INHIBITION turned out to be 57.47%.
`CC(=O)N1CCc2c(nc(N(C)C)nc2N(C)CC2CCCO2)C1` (stereo unspecified): the INHIBITION is given as -34.04%.
Under `COc1ncc(C2CC(=O)NCc3nc4ccccn4c32)cn1` (stereo unspecified) stands -36.24%.
